This note sets out measurements from PubChem BioAssay (NCATS).

A number with no mark means an inactive call. Results filed as inconclusive are left out. Calls of active or inactive are those of the source. Unless noted, calls follow the shape of the dose curve; as a rule, active = well fitted curve in the direction sought with a large enough effect; inconclusive = small, poorly fitted or top-dose-only effect, or another doubt; inactive = no such curve, though single readings can be large; an effect the other way counts as inactive or inconclusive. Some results are limits rather than exact numbers.

Test [1] in a line: Cell Viability - Jurkat (AID 426;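 active = dose-dependent loss of cell ATP signal giving a full or clear fitted curve, ranked by lower potency value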;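 also: potency is read from the fitted curve at half-maximal effect; cells exposed to compound for 40 hours at 37 °C before ATP read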). Particulars: qHTS. An outline of the steps:
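Luminescent ATP read-out (CellTiter-Glo, 20 min at room temperature) after 40 hr compound exposure at 37 °C of Jurkat E6-1 cells, 5000/well. Decreased ATP taken as cytotoxicity; AC50 from standard Hill equation.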
Background: In qHTS, concentration-response curves come from the screen itself.

Test [2] is described as follows: Cell Viability - NIH 3T3 (AID 541).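 Also: cells exposed to compound for 40 hours; plate controls were DMSO alone for no effect and tamoxifen positive control for full effect; nearly all actives have a fitted effect of over 25% in size.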 The note with it: NIH 3T3 cell viability, qHTS; activity change, negative = cytotoxicity: at 92.2 µM (top of the series). An outline of the steps: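 qHTS format; 40 hr compound exposure, 37 °C; CellTiter-Glo luminescence (cellular ATP) read-out after 20 min at RT. Decrease in ATP = cytotoxicity; AC50 from standard Hill fit.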
Test [3] is described as follows: Cellular Toxicity (caspase-3) BJ (AID 658).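 Also: cells exposed to compound for 16 hours.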 Particulars: BJ fibroblasts, luminescence; Potency: caspase-3 activation; series mostly up to 91.7 µM. An outline of the steps: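 qHTS, BJ fibroblasts, 1000 cells/well; 5 hr preincubation, 16 hr compound, 37 °C; Caspase-Glo 3/7 reagent, 1 hr RT; luminescence. DMSO = 0%, 10 uM staurosporine = 100%. Hill-equation AC50.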

Test [4] in a line: Cellular Toxicity (caspase-3) Mesangial (AID 660).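 Also: combined caspase 3 and 7 activity read by Caspase-Glo luminescence; cells exposed to compound for 16 h before the caspase read.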 The note with it: mesangial cells, normalized: DMSO 0%, 100 µM tamoxifen 100%; series mostly up to 91.7 µM. An outline of the steps: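 Luminescent Caspase-Glo 3/7 readout (aminoluciferin substrate cleavage, 20 min RT) after 16 h compound exposure at 37 °C of normal human mesangial cells. Signal increase normalized between DMSO basal and 100 uM tamoxifen; Hill-equation AC50.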

The nature of test [5]: Cellular Toxicity (caspase-3) H-4-II-E (AID 663).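 Also: cells exposed to compound for 16 hr before readout.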 Particulars: H-4-II-E rat hepatoma; Potency: caspase-3 activation; series mostly up to 92.2 µM. An outline of the steps:
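H-4-II-E rat hepatoma, 1500 cells/well, 5 hr settle at 37 °C; compound 16 hr, 37 °C, complete medium; Caspase-Glo 3/7, 20 min RT; luminescence. DMSO = 0%, 100 uM tamoxifen = 100%; Hill-equation AC50.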

For test [6], the target named is Cytochrome P450 3A4 (Homo sapiens) (UniProt P08684). The experiment in a line: qHTS Assay for Inhibitors and Substrates of Cytochrome P450 3A4 (AID 884). Also: % is scaled to controls: 0 for no effect and ±100 for the full control effect; nearly all actives have a fitted effect of over 50% in size. The note with it: recombinant CYP3A4, Luciferin-PPXE luminescence; series mostly up to 57.1 µM. An outline of the steps: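 Luminescent readout of luciferin produced by CYP3A4 (20 nM) dealkylation of Luciferin-PPXE, 25 uM (its KM). NADPH-driven reaction ran 60 min at RT after 10 min compound preincubation; data scaled to 57 uM ketoconazole as 100% inhibition.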
Cytochrome P450 3A4 (Homo sapiens), sequence (P08684 whole entry, looked up): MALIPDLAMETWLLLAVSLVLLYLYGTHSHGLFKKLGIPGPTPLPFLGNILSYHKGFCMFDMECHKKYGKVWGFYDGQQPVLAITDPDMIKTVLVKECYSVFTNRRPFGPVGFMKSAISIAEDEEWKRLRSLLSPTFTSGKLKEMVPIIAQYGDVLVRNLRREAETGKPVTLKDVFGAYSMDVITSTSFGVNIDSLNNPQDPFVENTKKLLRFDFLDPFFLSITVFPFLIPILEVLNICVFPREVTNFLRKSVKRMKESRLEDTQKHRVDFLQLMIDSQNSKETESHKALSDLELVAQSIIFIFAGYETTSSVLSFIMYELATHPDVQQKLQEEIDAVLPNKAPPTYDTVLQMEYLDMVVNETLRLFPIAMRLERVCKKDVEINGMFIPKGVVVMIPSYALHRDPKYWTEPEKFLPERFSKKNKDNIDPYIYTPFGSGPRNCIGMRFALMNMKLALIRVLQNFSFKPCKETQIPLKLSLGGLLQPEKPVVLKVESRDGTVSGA

The target of test [7] is Estrogen receptor (Homo sapiens) (UniProt P03372). Briefly: qHTS assay for small molecule antagonists of estrogen receptor alpha signaling (AID 588513; active = well fitted curve in the direction sought with a large enough effect in the signal ratio, with a control signal flat, not every such curve was filed as active; the % refers to the signal ratio; also: % is scaled to controls: 0 for no effect and ±100 for the full control effect). Particulars: ER-alpha-UAS-bla HEK293, beta-lactamase ratio, antagonist mode; series mostly up to 76.9 µM. An outline of the steps: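 Fluorescence from CCF4 substrate after 2 h at room temperature gave reporter activity; cells had been exposed to compound and 0.5nM 17-beta-estradiol for 18 h at 37 C. Hill-equation fitting yielded IC50 and maximal response.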
Estrogen receptor (Homo sapiens), sequence (P03372 whole entry, looked up): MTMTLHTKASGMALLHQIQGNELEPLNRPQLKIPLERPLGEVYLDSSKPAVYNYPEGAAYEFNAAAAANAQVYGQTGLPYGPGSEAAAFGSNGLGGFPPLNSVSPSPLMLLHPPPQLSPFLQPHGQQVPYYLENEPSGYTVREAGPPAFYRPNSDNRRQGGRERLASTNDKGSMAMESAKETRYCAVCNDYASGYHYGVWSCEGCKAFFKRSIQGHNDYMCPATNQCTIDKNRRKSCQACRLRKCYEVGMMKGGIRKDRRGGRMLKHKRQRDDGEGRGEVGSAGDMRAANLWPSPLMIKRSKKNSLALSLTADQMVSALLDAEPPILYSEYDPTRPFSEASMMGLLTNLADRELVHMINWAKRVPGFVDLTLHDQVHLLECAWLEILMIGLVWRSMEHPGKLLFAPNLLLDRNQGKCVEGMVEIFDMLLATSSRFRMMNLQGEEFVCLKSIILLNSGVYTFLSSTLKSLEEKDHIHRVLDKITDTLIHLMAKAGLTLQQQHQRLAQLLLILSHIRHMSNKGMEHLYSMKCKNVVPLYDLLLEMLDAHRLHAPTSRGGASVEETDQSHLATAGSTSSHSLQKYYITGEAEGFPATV

The target is the same in test [8]. The experiment in a line: qHTS assay for small molecule agonists of estrogen receptor alpha signaling (AID 588514; calls by dose curve;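 also: 0% = vehicle only and 100% = reference agonist; nearly all actives have a fitted effect of over 70% in size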). Particulars: ER-alpha-UAS-bla HEK293, beta-lactamase ratio, 18 h; series mostly up to 76.8 µM. An outline of the steps:
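Read-out: CCF4 fluorescence from a beta-lactamase reporter in ER-alpha-UAS-bla HEK 293 cells after 18 hrs of compound exposure at 37 C. Normalized to 20 nM 17-beta-estradiol (100%) and DMSO (0%).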

For test [9], the target named is Peroxisome proliferator-activated receptor delta (Homo sapiens) (UniProt Q03181). The experiment in a line: qHTS assay for small molecule antagonists of peroxisome proliferator-activated receptor delta signaling (AID 588535; active = well fitted inhibition curve with a large enough effect in the signal ratio, with a control signal flat, not every such curve was filed as active; the % refers to the signal ratio). The note with it: HEK293T PPARd-UAS-bla, beta-lactamase FRET ratio, 18 h; series mostly up to 76.7 µM. An outline of the steps: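 Beta-lactamase reporter read-out (405 nm excitation, 460/530 nm emission) after CCF4 loading for 2 hrs at RT. HEK293T PPAR-delta-UAS-bla cells, 2% charcoal/dextran FBS, compounds for 18 hrs at 37 C. Hill fit gave IC50 and efficacy.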
Peroxisome proliferator-activated receptor delta (Homo sapiens), sequence (Q03181 whole entry, looked up): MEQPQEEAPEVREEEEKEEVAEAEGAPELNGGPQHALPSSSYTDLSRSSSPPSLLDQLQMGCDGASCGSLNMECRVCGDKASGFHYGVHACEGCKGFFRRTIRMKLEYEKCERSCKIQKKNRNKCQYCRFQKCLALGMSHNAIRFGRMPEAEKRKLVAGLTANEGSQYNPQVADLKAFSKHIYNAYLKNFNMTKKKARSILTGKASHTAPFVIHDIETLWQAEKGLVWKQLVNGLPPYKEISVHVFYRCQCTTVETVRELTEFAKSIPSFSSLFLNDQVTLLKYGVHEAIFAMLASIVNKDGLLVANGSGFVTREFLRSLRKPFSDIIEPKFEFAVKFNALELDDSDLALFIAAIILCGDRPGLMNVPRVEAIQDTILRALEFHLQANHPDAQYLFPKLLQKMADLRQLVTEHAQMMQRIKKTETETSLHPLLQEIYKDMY

Test [10] addresses Peroxisome proliferator-activated receptor gamma (Homo sapiens) (UniProt P37231). The experiment in a line: qHTS assay for small molecule agonists of peroxisome proliferator-activated receptor gamma signaling (AID 588536; active = well fitted curve in the direction sought with a large enough effect in the signal ratio, with a control signal flat, not every such curve was filed as active; the % refers to the signal ratio;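 also: 0% = DMSO basal wells and 100% = rosiglitazone at 2 µM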). The note with it: HEK293 PPARg-UAS-bla, beta-lactamase ratio, 16 h, percent of rosiglitazone response, DMSO as zero; series mostly up to 76.7 µM. An outline of the steps:
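Using GeneBLAzer HEK293 cells, response was quantified by CCF4 fluorescence and normalized between basal DMSO (0%) and rosiglitazone 2 uM (100%); curves yielded half-maximal stimulation concentration and efficacy.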

Test [11] deals with Vitamin D3 receptor (Homo sapiens) (UniProt P11473). The experiment in a line: qHTS assay for small molecule antagonists of vitamin D receptor signaling (AID 588541; calls by dose curve;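 also: receptor activated by calcitriol during compound treatment; % is scaled to controls: 0 for no effect and ±100 for the full control effect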). The note with it: HEK293T VDR-UAS-bla, beta-lactamase ratio, antagonist mode; series mostly up to 76.7 µM. An outline of the steps:
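VDR-UAS-bla HEK293T cells in 2% charcoal-stripped FBS were stimulated with 1-alpha,25-dihydroxyvitamin D3 (3 nM final) plus compound for 16 h at 37 C. The beta-lactamase CCF4 readout was normalized to 50 nM agonist and DMSO, and Hill fits gave IC50.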

Test [12] shares this target. The experiment in a line: qHTS assay for small molecule agonists of vitamin D receptor signaling (AID 588543; calls by dose curve;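 also: 0% = DMSO basal and 100% = reference agonist control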). The note with it: HEK293T VDR-UAS-bla, beta-lactamase ratio, 16 h; series mostly up to 76.8 µM. An outline of the steps:
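Reporter cells (HEK293T, VDR-UAS-bla) were seeded in medium with 2% charcoal-stripped serum and incubated 5 h, then compounds in concentration series were added for 16 h at 37 °C. Stimulation was scaled between DMSO basal and 50 nM 1α,25-dihydroxyvitamin D3.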

Test [13] can be described thus: qHTS assay for small molecule agonists of the antioxidant response element (ARE) signaling pathway (AID 651741; active = well fitted activation curve with a large enough effect in the signal ratio; the % refers to the signal ratio; also: potency is read from the fitted curve at half-maximal effect; as to activation: % of control where 0% means no effect). Particulars: HepG2 ARE-bla reporter, beta-lactamase FRET ratio, 16 h; series mostly up to 96 µM. An outline of the steps: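 HepG2 ARE-bla reporter cells, 2,000/well; 5 h settle at 37 C/5% CO2; compound pin transfer (23 nL, DMSO); 16 h at 37 C; LiveBLAzer B/G FRET substrate, 2 h RT; fluorescence intensity read.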

A short description of test [14]: qHTS assay for small molecule activators of the p53 signaling pathway (AID 651743; active = well fitted activation curve with a large enough effect in the signal ratio, not every such curve was filed as active; the % refers to the signal ratio; also: % of control where 0% means no effect). Particulars: HCT-116 p53RE-bla, beta-lactamase FRET ratio, 16 h; activation: stronger effect = higher value. An outline of the steps: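 Reporter: beta-lactamase driven by p53 response elements, stably integrated in HCT-116 cells. Cells seeded at 4,000/well, 5 h preincubation, compound (DMSO) 16 h at 37 C; B/G FRET substrate 2 h RT; fluorescence intensity read.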

The nature of test [15]: qHTS assay for small molecule activators of the nuclear factor-kappa B (NF-kB) signaling pathway (AID 651749; active = well fitted activation curve with a large enough effect in the signal ratio; the % refers to the signal ratio; also: % of control where 0% means no effect). The note with it: NF-kB-bla ME-180 cells, beta-lactamase FRET ratio, 16 h; stronger effect = higher value. An outline of the steps: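 NF-kB-bla ME-180 cells, 2,000/well; 23 nL compound or DMSO pinned; 16 hr, 37C/5% CO2; beta-lactamase FRET read-out.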
The target in test [16] is Tumor necrosis factor (Homo sapiens) (UniProt P01375). Briefly: qHTS assay to identify small molecules that stimulate Tumor Necrosis Factor-alpha (TNF-alpha) secretion (AID 651757; active = well fitted curve in the direction sought with a large enough effect in the signal ratio; the % refers to the signal ratio; also: 0% is about no effect). The note with it: Human cells, HTRF 665/615 ratio; series mostly up to 92.2 µM. An outline of the steps:
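THP-1 cells, 3000/well; compound 17 hrs, 37 C; add cryptate/XL665 anti-TNF-alpha antibody pair; 3 hr RT; TR-FRET (HTRF) read of secreted TNF-alpha. Quantitative HTS format.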

Test [17] deals with Nuclear receptor ROR-gamma (Homo sapiens) (UniProt P51449). The experiment in a line: qHTS assay for small molecule antagonists of the retinoid-related orphan receptor gamma (ROR-gamma) signaling pathway (AID 651802).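 Also: CHO cells with doxycycline-induced ROR-gamma expression; luciferase reporter luminescence driven by ROR response element; % is scaled to controls: 0 for no effect and ±100 for the full control effect; nearly all actives have a fitted effect of over 60% in size.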 Particulars: ROR-gamma antagonist cell reporter assay; series mostly up to 92.2 µM. An outline of the steps:
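Luciferase read-out: ONE-Glo luminescence after 30 min at room temperature, following 16hr doxycycline induction at 37C, 5% CO2 of CHO cells with TET-inducible ROR and RORE-LUC reporter; decreased luminescence = reduced reporter activity.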

Test [18] in a line: qHTS assay for small molecule antagonists of the retinoid-related orphan receptor gamma (ROR-gamma) signaling pathway - cell viability counter screen (AID 720652; active = well fitted curve in the direction sought with a large enough effect in the repeat runs; an effect the other way counts as inactive or inconclusive;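 also: CHO reporter cells with doxycycline-induced ROR-gamma expression; compound exposure lasted 16 hr before ATP read; % is scaled to controls: 0 for no effect and ±100 for the full control effect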). Particulars: RORgamma reporter cell line viability counter screen; series mostly up to 92.2 µM. An outline of the steps: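 CHO RORE-LUC/TET-ROR line, 1,000 cells/well, 37 C 5% CO2 5 hr; cpd or DMSO + doxycycline induction, 16 hr. CellTiter-Glo, 30 min RT, luminescence = ATP content.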

Test [19] in a line: qHTS assay for small molecule activators of the human pregnane X receptor (PXR) signaling pathway (AID 720659; call rule not given here; also: 0% is about no effect). The note with it: DPX-2 HepG2 CYP3A4-luciferase, 24 h; series mostly up to 92.3 µM.
The nature of test [20]: Cellular Toxicity (caspase-3) SHSY5Y (AID 657).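 Also: cells exposed to compound for 16 hours at 37 °C.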 Particulars: SH-SY5Y caspase-3 activation; series mostly up to 91.7 µM. An outline of the steps: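 qHTS, SH-SY5Y, 1500 cells/well, 5 h pre-incubation 37 °C; compound 16 h 37 °C; Caspase-Glo 3/7 1 h RT; luminescence. Norm.: DMSO = 0, 10 uM staurosporine = 100%. Hill fit → AC50.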

Vitamin D3 receptor (Homo sapiens), sequence (P11473 whole entry, looked up): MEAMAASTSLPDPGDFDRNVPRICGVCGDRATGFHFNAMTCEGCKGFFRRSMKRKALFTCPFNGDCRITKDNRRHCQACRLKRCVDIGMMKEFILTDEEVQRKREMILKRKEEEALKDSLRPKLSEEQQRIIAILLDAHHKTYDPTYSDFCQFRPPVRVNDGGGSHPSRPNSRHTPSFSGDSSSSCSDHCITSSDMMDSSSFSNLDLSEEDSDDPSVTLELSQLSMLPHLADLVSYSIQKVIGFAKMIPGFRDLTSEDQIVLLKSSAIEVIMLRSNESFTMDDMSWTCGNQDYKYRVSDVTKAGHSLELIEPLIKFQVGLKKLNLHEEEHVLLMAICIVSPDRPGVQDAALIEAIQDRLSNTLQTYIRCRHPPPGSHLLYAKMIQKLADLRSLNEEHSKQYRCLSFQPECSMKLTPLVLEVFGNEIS
Nuclear receptor ROR-gamma (Homo sapiens), sequence (P51449 whole entry, looked up): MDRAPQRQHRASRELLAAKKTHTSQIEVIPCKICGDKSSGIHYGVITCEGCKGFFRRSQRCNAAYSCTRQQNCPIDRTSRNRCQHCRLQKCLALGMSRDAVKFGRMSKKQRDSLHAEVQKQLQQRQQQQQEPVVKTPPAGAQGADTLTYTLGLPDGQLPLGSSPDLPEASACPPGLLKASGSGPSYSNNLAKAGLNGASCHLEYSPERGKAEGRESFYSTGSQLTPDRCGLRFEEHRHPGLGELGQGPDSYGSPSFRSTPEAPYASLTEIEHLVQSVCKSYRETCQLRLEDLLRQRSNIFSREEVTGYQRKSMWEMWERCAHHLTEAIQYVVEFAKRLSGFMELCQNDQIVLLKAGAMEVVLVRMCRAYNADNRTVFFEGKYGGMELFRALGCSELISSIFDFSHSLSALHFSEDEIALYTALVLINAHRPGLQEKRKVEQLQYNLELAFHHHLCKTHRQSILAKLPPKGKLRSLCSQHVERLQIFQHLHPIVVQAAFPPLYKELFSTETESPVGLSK
Peroxisome proliferator-activated receptor gamma (Homo sapiens), sequence (P37231 whole entry, looked up): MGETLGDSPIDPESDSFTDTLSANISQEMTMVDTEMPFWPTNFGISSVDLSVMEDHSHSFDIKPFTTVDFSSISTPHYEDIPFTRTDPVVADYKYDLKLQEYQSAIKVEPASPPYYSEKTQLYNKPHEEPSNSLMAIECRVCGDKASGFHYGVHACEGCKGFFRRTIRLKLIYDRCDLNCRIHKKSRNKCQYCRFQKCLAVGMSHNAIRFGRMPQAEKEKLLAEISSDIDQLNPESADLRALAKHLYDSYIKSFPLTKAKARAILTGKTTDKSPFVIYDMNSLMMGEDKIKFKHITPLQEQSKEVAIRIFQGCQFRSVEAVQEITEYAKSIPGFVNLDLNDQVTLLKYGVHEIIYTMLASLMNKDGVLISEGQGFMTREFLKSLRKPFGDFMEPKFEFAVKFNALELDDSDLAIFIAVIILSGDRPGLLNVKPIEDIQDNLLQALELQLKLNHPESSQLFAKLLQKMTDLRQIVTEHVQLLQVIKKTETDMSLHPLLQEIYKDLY
Tumor necrosis factor (Homo sapiens), sequence (P01375 whole entry, looked up): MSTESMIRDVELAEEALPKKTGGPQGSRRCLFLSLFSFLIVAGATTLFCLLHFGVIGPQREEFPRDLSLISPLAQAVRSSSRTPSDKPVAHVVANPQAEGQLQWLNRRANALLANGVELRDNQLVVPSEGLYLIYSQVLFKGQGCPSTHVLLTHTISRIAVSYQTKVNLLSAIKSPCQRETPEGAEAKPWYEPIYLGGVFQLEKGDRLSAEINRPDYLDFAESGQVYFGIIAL

On to `O=[N+]([O-])c1cccc(I)c1`, for which the Potency in [1] is over 92 µM. The activity change, negative = cytotoxicity in test [2] was -7.89%. The Potency entry in test [3], in test [5], in test [6], in test [8], in test [11] and in test [12] was “inactive” in each case. The Potency result in test [13], in test [16], in test [17] and in test [18] was “inactive” in each case. The result in [4], in test [7], in [9], in test [10] and in test [19] was inactive. The results for the activation in [14] and in test [15] were -3.48% and -0.0255%, respectively.

For `c1ccncc1`, the Potency in test [1] is over 92 µM. In addition, the activity change, negative = cytotoxicity in test [2] was -13.1%. The Potency result in [20], in [3], in [8], in test [11], in test [12] and in test [13] was “inactive” in each case. For the same compound, the Potency result in test [16], in test [17] and in [18] was “inactive” in each case. Moreover, the outcome in test [4], in test [7], in [10] and in test [19] was inactive. In addition, the activation in [14] is -0.205%; in test [15], 0.644%.

For `COc1ccc(C(=O)Nc2ccccc2)cc1[N+](=O)[O-]`, the Potency in test [1] is over 92 µM. The Potency result in test [20], in test [3], in test [11], in test [12], in test [16] and in [17] was “inactive” each time. For the same compound, the Potency entry in test [18] is “inactive”. Also, the result in test [4], in [7] and in test [10] was inactive. In addition, the activation in test [14] was -6.78%; in [15] it was 1.42%.

For `CCCCCCc1ccc(-c2ccc(C#N)cc2)cc1`, in test [1], the Potency is over 92 µM. Besides, the activity change, negative = cytotoxicity in test [2] was -12.5%. Moreover, the Potency result in test [20], in test [3], in test [5], in [6] and in [16] was “inactive” throughout. The outcome in test [9] and in test [19] was inactive. In addition, the activation in test [14] is 1.83%.

As to `CC(C)S`, the Potency in test [1] was over 92 µM. The activity change, negative = cytotoxicity in test [2] is -8.42%. Besides, the Potency result in test [20], in test [3], in test [8], in test [11], in test [12] and in test [16] was “inactive” throughout. Besides, the Potency result in [18] is “inactive”. The compound was called inactive in test [4], in test [7], in test [9], in [10] and in [19]. For the same compound, the activation in test [14] was -1.26%; in test [15], -0.169%.

As for `C[Si](C)(C)Cl`, the Potency in [1] was over 92 µM. Besides, the activity change, negative = cytotoxicity in test [2] was -21.3%. Further, the Potency result in [20], in test [5], in test [6], in [8], in test [16] and in test [17] was “inactive” in each case. In test [18], the Potency result was “inactive”. The outcome in test [7] and in test [19] was inactive. Also, the activation is -2.87% in [14] and 1.18% in test [15].

As for `Cc1ccc2ccc3cccc4ccc1c2c34`, the Potency in test [1] was over 92 µM; in test [13], 59.6 µM (active). Moreover, the activity change, negative = cytotoxicity in test [2] is -8.7%. Besides, the Potency entry in [20], in test [3], in [8] and in test [16] was “inactive” in each case. Also, the result in test [4], in test [7], in [9], in [10] and in test [19] was inactive. The activation in [15] is -0.92%.

Turning to `CCCCCCCCC1CO1` (stereo not given), in test [1], the Potency is over 92 µM. The activity change, negative = cytotoxicity in test [2] was -9.26%. Moreover, the Potency result in test [20], in test [5], in test [6], in test [11], in test [12] and in [16] was “inactive” throughout. The Potency result in test [17] and in [18] was “inactive” throughout. Moreover, the outcome in [9], in test [10] and in test [19] was inactive. Further, in [14], the activation is -2.83%.
